We go through 42 compounds from PubChem BioAssay AID2546 (National Center for Advancing Translational Sciences (NCATS), 2010).

The whole screen tested about 310,000 compounds, of which about 11,000 (3.5%) were called active. Not shown: some 8% with an inconclusive outcome. Many of the other results were omitted from the sample, so actives are more common in it than they were. A number with no mark means an inactive call. Calls come from the whole dose curve; as a rule, active = well fitted inhibition curve with a large enough effect; inconclusive = small, poorly fitted or top-dose-only effect, or effect the other way; inactive = flat fitted curve, though single readings scatter.
% is set by controls: 0 for no effect and ±100 for the full control effect; potency is the fitted concentration of half-maximal effect.

The test can be described thus: VP16 counterscreen qHTS for inhibitors of ROR gamma transcriptional activity. Note: nearly all actives have a fitted effect of over 50% in size. Particulars: Drosophila S2 Gal4-VP16 UAS-luciferase, luminescence, 20 h; series mostly up to 53.6 µM; activity, negative = inhibition: at the top concentration. From the text: NIH Molecular Libraries Probe Production Network [MLPCN]
NIH Chemical Genomics Center [NCGC]
Assay Provider: Dan Littman, New York University
The retinoic acid-related orphan receptor (ROR) gamma is a transcription factor that has a central role in the differentiation of Th17 cells, a subset of T helper cells that secrete the inflammatory cytokines IL-17, IL-17F, and IL-22. Th17 cells have been implicated in graft versus host disease, autoimmune disease and asthma. ROR gamma is induced in naive T helper cells in the presence of TGF-beta combined with IL-6, IL-21, or IL-23, and thereafter directs the expression of the Th17 lineage cytokines. To identify nonspecific inhibitors, a Drosophila Schneider cell line was stably transfected with two vectors: a gene expressing a fusion of the Gal4 DNA binding domain and VP16 transactivation domain under the control of the metallothionine promoter and a Photinus luciferase reporter regulated by the Gal4 binding site enhancer, UAS. […] Small molecule inhibitors that inhibit components common to the RORgt and VP16 assays, such as the Gal4 DNA binding domain or the UAS luciferase reporter, will be active in both assays and thus scored as nonspecific.
For screening, 600 cells in 4 uL/well were dispensed into white solid 1536-well plates (Grenier) using a solenoid-based dispenser. Following transfer of 23 nL compound or DMSO vehicle by a pin tool, the plates were incubated 1 hr at ambient temperature, and 1 uL/well copper sulfate (700 uM final concentration) was added. The plates were centrifuged 15 s at 1000 RPM and incubated 20 hr at ambient temperature. After addition of 1.5 uL Photinus luciferase detection reagent, the plates were incubated 10 min at ambient temperature and then read by a ViewLux (Perkin Elmer) to detect luminescence.
Regarding `COC(=O)N1C(c2ccccc2)C1c1ccccc1` (configuration not stated), the “activity, negative = inhibition” value was 9.71%.
The same measure, in the same setting: for `COC([CH2][Hg])CNC(=O)c1ccccc1OCC(=O)O` (configuration not stated) the value was 3.54%; for `CN[C@@H]1C[C@H]2O[C@@](C)([C@@H]1OC)n1c3ccccc3c3c4c(c5c6ccccc6n2c5c31)C(=O)NC4`, -1.08% [at 10 µM]; for `C[C@H]1C/C=C/[C@@H]2[C@@H]3O[C@]3(C)[C@@H](C)[C@H]3[C@H](Cc4ccccc4)NC(=O)[C@]32OC(=O)O/C=C/[C@](C)(O)C1=O`, 2.16%.
Same read-out and setting: as for `CC(C)(c1ccc(OC[C@@H]2CO2)cc1)c1ccc(OC[C@H]2CO2)cc1`, the figure is 1.63%; as for `N[C@H](C(=O)O)c1cc(=O)[nH]o1`, -10.3%.
Consider `O=C(N/N=C/c1ccc([N+](=O)[O-])o1)c1cc([N+](=O)[O-])cc([N+](=O)[O-])c1O`, for which the “activity, negative = inhibition” value is -5.16%.
The same measure, in the same setting: for `CNC(C)[C@@H](O)c1ccccc1` (some centres not stated) the value was 9.08%.
Same read-out and setting: as for `CCN(CC)c1nc(C)cc(OP(=S)(OC)OC)n1`, the figure is -2.31%; as for `COC1CC(OC2CC[C@@]3(C=O)C4CC[C@]5(C)C(C6=CC(=O)OC6)CC[C@@]5(O)C4CC[C@]3(O)C2)OC(C)C1O` (some centres not stated), 16.8%.
As to `CC[N+](C)(CC)CCC[n+]1c(-c2ccccc2)c2cc(N)ccc2c2ccc(N)cc21`, the Potency was 2.51 µM (active).
As to `CCN1C[C@]2(C)CC[C@H](O)[C@@]34[C@@H]5CC6[C@@H](OC)C[C@@](O)([C@@H]5[C@@H]6O)[C@H](C[C@@H]23)[C@H]14`, the “activity, negative = inhibition” value was 2.08% [at 17 µM].
The same measure, in the same setting: for `C=CCSSCC=C` the value was -13.7%; for `c1ccc(N2CC[C@@]3(CCCNC3)C2)nc1`, -11.8%.
The same measure, in the same setting: for `c1ccc2sc(SNC3CCCCC3)nc2c1` the value was 2.39%; for `CC(C)(c1ccccc1)c1ccc(O)cc1`, 7.15%.
On the same count and under the same terms, for `Nc1ccc(-c2ccc(N)c(N)c2)cc1N` the value was 15.7%.
As for `C[C@@H]1C[C@H]2CC[C@H](O2)[C@H](C)C(=O)O[C@@H](C)C[C@@H]2CC[C@@H](O2)[C@@H](C)C(=O)O[C@H](C)C[C@H]2CC[C@H](O2)[C@H](C)C(=O)O[C@@H](C)C[C@@H]2CC[C@@H](O2)[C@@H](C)C(=O)O1`, the Potency is 1 µM (active).
Take `N#Cc1c(Cl)c(Cl)c(Cl)c(C#N)c1Cl`: the Potency was 1.78 µM (active).
On the same count and under the same terms, for `CCCCC/C=C\C/C=C\C/C=C\C/C=C\CCCCCC(=O)NCCO` the value was “inactive”; for `N#CCCCl`, “inactive”.
Consider `ClC(Cl)=C(Cl)C(Cl)=C(Cl)Cl`, for which the “activity, negative = inhibition” value was 2.07%.
For `CC(=O)[O][Sn]([c]1ccccc1)([c]1ccccc1)[c]1ccccc1`, the Potency was 3.55 µM (active).
As for `CCCCCn1c(=O)c(C(=O)Nc2c(C)n(C)n(-c3ccccc3)c2=O)c(O)c2ccccc21`, the “activity, negative = inhibition” value is -11.3%.
With `CCCCCCCCCCCCCC(=O)O[C@@H]1[C@@H](C)[C@@]2(O)[C@@H](C=C(CO)C[C@]3(O)C(=O)C(C)=C[C@@H]23)[C@@H]2C(C)(C)[C@]12OC(C)=O`, the “activity, negative = inhibition” value is -3.2%.
`C[C@@H]1C[C@@H]2O[C@H]2/C=C\C=C\C(=O)Cc2c(Cl)c(O)cc(O)c2C(=O)O1`: the Potency is 12.6 µM (active).
On to `CCC(C)C(=O)O[C@@H]1C[C@@]2(C)C(c3ccoc3)OC(=O)CC23OC2(C)O[C@@]14[C@@]1(C)C(CC(=O)OC)C5(C)CC1(O)C(O)(C5OC(=O)C1(C)OC1C)C(OC(C)=O)[C@@]34O2` (some centres not stated), for which the “activity, negative = inhibition” value is -14.6%.
On the same count and under the same terms, as for `CC1=CC(=O)C2=C(C)C[C@H](O)[C@H]3[C@H](C)C(=O)O[C@@H]3C12` (some centres not stated), the figure is -4.17%; as for `CCCCC/C=C\C/C=C\C/C=C\C=C\[C@H](CCCC(=O)O)OO`, -1.54%.
As for `Cc1nc2ccccn2c1P(=S)(N1CCCCC1)N1CCCCC1`, the Potency was 11.2 µM (active).
Consider `O=C1NC(=O)N(c2ccccc2)C(=O)/C1=C/c1ccc([N+](=O)[O-])s1`, for which the “activity, negative = inhibition” value is 6.23%.
With `COc1cc(-n2c(=S)[nH]c3ccc(C)cc3c2=O)c(Cl)cc1Cl`, the Potency was 5.62 µM (active).
`O=P1(Oc2ccccc2)CC(O)C(O)C(COCc2ccccc2)O1` (configuration not stated): the “activity, negative = inhibition” value was -5.85%.
The same measure, in the same setting: for `COC1=C[C@]23CCCN2CCc2cc4c(cc2[C@@H]3[C@@H]1O)OCO4` the value was -7.05%; for `COC(=O)c1ccc2[se]c(CC3CCCCC3)c(I)c2c1`, 1.9%.
On the same count and under the same terms, as for `CC(Cl)Cl`, the figure is 4.63%.
On the same count and under the same terms, as for `N[C@H](Cc1o[nH]c(=O)c1Cl)C(=O)O`, the figure is -10.8%; as for `CC[C@@H]1CN2CC[C@@H]1C[C@H]2[C@H](O)c1ccnc2ccc(OC)cc12`, 9.73%.
Consider `Clc1ccc([C@@H]2C[C@H]3CC[C@@H]2N3)cn1`, for which the “activity, negative = inhibition” value is 5.01%.
The same measure, in the same setting: for `CN1CCN(c2cc(N3CCNCC3)ccc2[N+](=O)[O-])CC1` the value was -5.63%; for `CCCCCCCCc1[se]c2ccccc2c1Br`, -0.332%; for `O=C(Nc1cccc(F)c1)N1CC[C@@]2(CCCN(C(=O)Oc3ccccc3)C2)C1`, -13.3%.
